12 compounds from PubChem BioAssay (NCATS) can be followed below.

Each structure is given as a SMILES string. “And” between values parts separate entries of the source, which are not always exact repeats. Identical values can stand only once. Inconclusive results are not listed. The source made the active and inactive calls. The call rests on the fitted dose curve; in most records, active means well fitted cell-killing curve with a large enough effect; inconclusive means small, poorly fitted or top-dose-only effect; inactive means no such curve, though single readings can be large or run the other way.
On the % scale 0 is the no-effect control and ±100 the full control effect; potency means the concentration at half of the fitted maximal effect.

The test is described as follows: qHTS of pediatric cancer cell lines to identify multiple opportunities for drug repurposing: Confirmatory screen for TC32 cells (AID 1347118).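 Further: cells exposed to compound for 48 h before the read; nearly all actives have a fitted effect of over 65% in size.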 The conditions noted are these: TC32 Ewing sarcoma cells viability qHTS; series mostly up to 45.9 µM; activity change, negative = cytotoxicity: at the top concentration. The text has this: Drug repurposing or repositioning has been offered as a strategy for drug development in oncology programs. This approach has special potential for childhood cancers and other rare or orphan diseases, where the expected return on new drug development has been a disincentive to pharmaceuticals.
In this project we exploit the poly-pharmacology of drugs to discover new indications via phenotypic screening of a panel of 19 well-characterized cell lines derived from solid tumors seen in children and adolescents. The goal is to identify approved drugs with previously unrecognized anticancer properties that has the potential to reveal new mechanisms and biological processes involved in carcinogenesis or drug resistance. We employed a titration-based paradigm (quantitative high-throughput screening or qHTS), where all compounds were tested at multiple concentrations for their effect on cell viability. Concentration-response curves (CRCs) were derived directly from the primary screen, and both potency and efficacy values were used to identify compounds with robust bioactivity profiles. We screened the NIH Chemical Genomics Center (NCGC) Pharmaceutical Collection (NPC) and Mechanism Interrogation Plate (MIPE) small molecule collections of approved and investigational compounds against these cell lines; and measured metabolically active cells after 48 hours of compound treatment as a proxy for cell viability.
Assay Submitter: Nathalia J. Martinez, National Center for Advancing Translational Sciences, National Institutes of Health, Rockville, MD, USA; email: natalia.martinez@nih.gov
[1] Shen, M et al. Quantitative high-throughput phenotypic screening of pediatric cancer cell lines identifies multiple opportunities for drug repurposing. Oncotarget 2017 Dec 19;9(4):4758-4772. PMID 29435139.
The cells were obtained from University of North Carolina (UNC), Pediatric Preclinical Testing Program (PPT), and Coriell Institute (CI).
qHTS cell viability assay:
Cells were assayed in growth media at a density of 500-1,000 cells/well. Five microliters of cells were dispensed into 1,536-well, white, solid-bottom, TC-treated plates (Greiner Bio One) using a multidrop dispenser and incubated at 37 degrees C, 5% CO2, under a humidified atmosphere for 5 hours. Twenty-three nanoliters of compounds and controls (neutral control DMSO or positive control bortezomib at final concentration of 2.3 uM) were subsequently transferred by Kalypsys pintool. For primary screens, the MIPE collection was tested at 11-point dilutions (final concentrations range from 0.78 nM to 46 µM) and the NPC collection at 8-point dilutions (final concentrations range from 0.59 nM to 46 µM). Compounds tested in follow-up screens were assayed at 11-point dilutions. Cells were incubated for 48 hours, followed by addition of 3 uL of CellTiter-Glo (Promega). After a 15min incubation at room temperature, samples were analyzed for luminescence intensity using a ViewLux High-throughput CCD imager equipped with clear filters.
(qHTS replaces the single test concentration by a dilution series.)
Consider `CCCCCCCCC(=O)NCc1ccc(O)c(OC)c1`, for which the Potency was 5.22 µM (active).
On the same count and under the same terms, next, `COC(=O)C1=CCCN(C)C1`: 10.4 µM (active); `CC[n+]1c(-c2ccccc2)c2cc(N)ccc2c2ccc(N)cc21`: 1.17 µM (active); `CN(C)C(=S)SSC(=S)N(C)C`: 1.04 µM (active).
In the case of `C[C@@H]1C[C@@H]([C@H](O)CC2CC(=O)NC(=O)C2)C(=O)[C@@H](C)C1`, the Potency was 465 nM (active) and 522 nM (active).
For the compound `CC1Sc2c(C(=O)O)c(=O)c3cc(F)c(N4CCNCC4)cc3n21` (configuration not stated), the Potency was 18.5 µM (active).
The same measure, in the same setting: the same measure for `COc1ccc(C(=O)N2CCCC2=O)cc1`: 14.7 µM (active).
For `C[C@@H]1O[C@@H](O[C@@H]2C=C3CC[C@@H]4[C@H](CC[C@]5(C)[C@@H](c6ccc(=O)oc6)CC[C@]45O)[C@@]3(C)CC2)[C@H](O)[C@H](O)[C@H]1O`, the Potency is 0.0233 µM (active).
For the compound `CN1[C@@H]2CC[C@H]1CC(OC(=O)c1cc(Cl)cc(Cl)c1)C2` (some centres not stated), the “activity change, negative = cytotoxicity” value is -15.5% (inactive).
For the compound `COc1ccc2c(C(=O)c3ccc(Cl)cc3)c(C)n(CC(=O)O)c2c1`, the Potency is 16.5 µM (active).
Still for that read-out and setting: next, `CCCCCCCCCCCC[N+](C)(C)CCOc1ccccc1`: 7.37 µM (active).
Turning to `Cc1ccc([N+](=O)[O-])[c]2c1[O][Hg]2`, the Potency is 0.261 µM (active).
